The whole screen tested about 69,000 compounds, of which about 8,600 (12%) showed an effect of 50% or more. The sample holds strong results, similar compounds and a random draw of the others, so the mix is not that of the screen.
The molecules below were run on Plasmodium berghei (assay: Screen against P. berghei liver stage (PbLuc), transformed with Luciferase, at 10uM). Conditions: tested at 10 uM.
Assay type: functional, HepG2

Structure (SMILES) | INHIBITION [%]
c1cc(CN2CCN3C[C@H](Oc4cncnc4)C[C@H]3C2)ccn1 | -11.3
Cn1cc(S(=O)(=O)NC(=O)C2(c3cccc(Cl)c3)CC2)cn1 | -6.94
O[C@@H]1CN(c2noc(C3CC3)n2)CC[C@H]1c1ccc2ccccc2c1 | 51.2
CCCC(=O)N1CCCCC1C(=O)Nc1ccc(-c2nnc[nH]2)cc1 (centres undefined) | 16.8
CN(Cc1ccccc1)CC1(O)CCCN(CC(C)(C)C)C1=O (centres undefined) | 51.8
CCN1CC2(CC1=O)CN(C(=O)c1cccs1)CCN(C(=O)N(C)C)C2 (centres undefined) | 71
NC(=O)C(Cc1ccccc1)NS(=O)(=O)Cc1ccccc1Cl (centres undefined) | 9.75
Cc1cc(CC(C)NC2CCSCC2)[nH]n1 (centres undefined) | 22.7
c1cn(-c2nccnc2C2CCCN(C3CCOCC3)C2)cn1 (centres undefined) | 18.805
Cc1ccc(NC2CCN(C(=O)c3cncnc3C)CC2)nn1 | -17.22
O=C(NCc1ccc(N2CC=CC2)cc1)Nc1nnc(C2CC2)s1 | 3.87
CCOc1nnc(CN2CCN(CCOC)C(C)C2)s1 (centres undefined) | 51.7
CCN(C)CC1CCN(c2ncc(Br)cn2)C1 (centres undefined) | 26
CCc1nnc2n1CCN(C(=O)c1cc(C)n(-c3ccccc3)c1C)C2 | 5.9
CN(Cc1cnn(C)c1)C(=O)NCc1cc(Br)cs1 | 34.95
Cc1cnc(N(C)Cc2cnc3ccccc3n2)nc1N(C)C | 46.4
CN(C)[C@@H]1CCN(C(=O)NC2CCCC2)[C@H]1Cc1cnn(C)c1 | 21
O=C1CCCN1CCCNCc1cc(O)c2cccc(Cl)c2n1 | -13.4
O=C(CC1=CSC2=NCCCN12)N1CCCCCC1c1ccco1 (centres undefined) | -4.01
O=C(O)C1(Cc2cccc(-c3cccs3)c2)CCCNC1 (centres undefined) | 29.05
COc1ccc(NC(=O)N(C)Cc2ccsc2)cn1 | 17.4
CN(CC1CCCCO1)c1nc(-c2cccnc2)nc2c1CCNC2 (centres undefined) | 72.3
COc1ccc(C2OC(COc3ccccc3Br)=NN2C(C)=O)cc1 (centres undefined) | -52.1
COc1cccc(COCC(=O)N2CCCN(CC(N)=O)CC2)c1 | -101
O=C1CCCN1CC1CN(C(=O)C2CCOCC2)Cc2nccn2C1 (centres undefined) | 0.542

Structure (SMILES) | INHIBITION [%]
O=C1COC2(CCN(c3ncccn3)CC2)CN1Cc1ccccn1 | -6.21
CCOc1ncccc1NC(=O)NC1CCN(C(=O)C2CC2)CC1 | 41.2
CS(=O)(=O)N[C@@H]1CCN(Cc2cccnc2)[C@H]1Cc1ccccc1 | 52
CCc1ccc(CN2CCc3ncnc(-c4cccnc4)c3CC2)o1 | -48.8
CCCNC(=O)C1CCN(Cc2csc(C(C)C)n2)CC1 | 42
C=C(C)COc1cccc(C(=O)NC(C)c2nnn[nH]2)c1 (centres undefined) | 52.1
Nc1nnc(CCCNc2ncnc3c2CCN(C(=O)C2CC2)C3)s1 | -45
NC(=O)C1CCN(CCc2ccc(NC(=O)C3CC3)cc2)CC1 | 45.05
CC(C(=O)NCc1ccc2c(c1)OCCO2)n1cncn1 (centres undefined) | 46.6
CSCC[C@H](NC(C)=O)c1nc(CCc2ccccc2)n[nH]1 | -47.9
Cc1cc(CN(Cc2ccccc2)CC(O)c2cccs2)on1 (centres undefined) | 30.3
CCCN1CCN(C(=O)Cn2nc(C(F)(F)F)c(Br)c2C2CC2)CC1 | 64.7
Cn1nc(Br)nc1Sc1ccccc1NC(=O)C1CC1 | 37.4
CN1CCN(Cc2cn3c(n2)CN(Cc2ccncc2)CC3)CC1 | 82.9
COCC(=O)Nc1ccc(N2CCC(OC)CC2)c(C(F)(F)F)c1 | 30.3
c1ccc2oc(CN3CCCC3c3noc(C4CC4)n3)nc2c1 (centres undefined) | -87.5025
CCC12CN3CC(CC)(CN(C1)C3c1[nH]c(=O)[nH]c(=O)c1C)C2=O (centres undefined) | 11.1
Cc1oc(-c2nc(C#N)c(NC(C)(C)C)o2)cc1S(=O)(=O)N1CCCC1 | 40.1
Cc1cnn(CC2CCCN2C(=O)c2ccccc2-n2cnnn2)c1 (centres undefined) | -33.9
CCN(C(=O)COC)C(c1cccnc1)c1ccc2c(c1)CCO2 (centres undefined) | 51.8
Cc1cccc(CN2C[C@@H]3OCCN(S(=O)(=O)N(C)C)[C@@H]3C2)c1 | -7.94
OC[C@H]1CN(Cc2c(Cl)cncc2Cl)C[C@H]1CN1CCOCC1 | -37.9
COc1ccccc1CN1CC[C@]2(C[C@@H](OC)CO2)C1 | -79.4
Cc1ccccc1OCC(O)CN1CCC(c2ccn[nH]2)CC1 (centres undefined) | -17.6
O=S(=O)(NCc1ccccc1)Nc1ccc(-n2cncn2)cc1 | 35

Structure (SMILES) | INHIBITION [%]
CN(C)CC(=O)N1CCc2onc(Cn3cccn3)c2C1 | 33.4
O=C(Nc1cccc(C(F)(F)F)c1)N1CCN(CCn2ccnc2)CC1 | 60.2
Cc1cccc(C(=O)NC2CCN(c3cnn(C)c3)C2=O)c1C (centres undefined) | 30.5
COCCN1CCN(Cc2cnc(C)nc2)CC1 | -9.32
COC(=O)C(C)(C)NC(=O)c1cc(COc2ccccc2OC)[nH]n1 | -3
C[C@@H]1CN(C(=O)CCN2CCOCC2)CC[C@]1(C)O | 55
Cc1ccc(CN(CCN(C)C)Cc2ncc[nH]2)s1 | 17.6
COc1ccccc1CC(=O)N1CCCC(CNS(C)(=O)=O)C1 (centres undefined) | 4.623
Cc1ccc(S(=O)(=O)N2CCN(CCC(N)=O)CC2)s1 | 38.8
CN(Cc1ccccc1OC(F)(F)F)C(=O)C1CCCN(C(N)=O)C1 (centres undefined) | -116
Cc1ccc(-c2ccnc(N3CCC4(CC3)CNC(=O)O4)n2)c(C)n1 | 30.9
CCN(CC1CCOC1)C(=O)c1cnc2onc(C)c2c1 (centres undefined) | 34.15
COc1cccc(CN2CC3(CCNCC3)CCC2=O)c1OC | 24.2
CN(C)C(=O)N1CCc2c(COCC3CC3)cncc2C1 | 59
Cc1nc(C2CCCN(C(=O)c3scnc3C)C2)no1 (centres undefined) | 18.1
CS(=O)(=O)c1ccccc1N[C@@H]1c2ccccc2C[C@@H]1O | 67.5
O=C(c1coc(COc2ccccc2F)n1)N1CCCO1 | -4.235
Cc1nn(C)c(N2CCOCC2)c1CNC1CCc2cc(F)ccc21 (centres undefined) | 6
CCC(C(=O)N1CCN(S(=O)(=O)N2CCCC2)CC1)n1cccn1 (centres undefined) | 13
O=C(NCC1CC2(CO1)CN(c1ncccn1)C2)C1CCC1 (centres undefined) | 27.6
Nc1cc(CCC2CN(Cc3ccc(C(=O)O)cc3)CCO2)ccn1 (centres undefined) | 32.8
CC(C)Nc1nc2c(cc1C(=O)N(C)C)CCNCC2 | -3.83
c1ccc(-c2cc(CN3CCC(c4ccn[nH]4)CC3)on2)cc1 | 73.5
Cn1cc(C(=O)NCc2cncc3c2CCN(CC2CC2)C3)cn1 | 28.5

From ChEMBL document CHEMBL4513216, “Probing the Open Global Health Chemical Diversity Library for Multistage-Active Starting Points for Next-Generation Antimalarials” (ACS Infect Dis, 2020)
